Source: PubChem BioAssay (NCATS)
Records with an inconclusive call do not appear. Activity calls are given as the source filed them. Calls come from the whole dose curve; as a rule, active = well fitted curve in the direction sought with a large enough effect; inconclusive = small, poorly fitted or top-dose-only effect, or another doubt; inactive = no such curve, though single readings can be large; an effect the other way counts as inactive or inconclusive.

What was measured:
[1] = target: Arylsulfatase A (Homo sapiens) (UniProt P15289); experiment: qHTS screen for enhancers of Arylsulfatase A (ASA1): LOPAC Validation Assay (AID 720538); note: potency is the fitted concentration of half-maximal effect
Procedure, shortened: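 Cell-based enhancement test: residual ASA activity in SV40-transformed I179S patient fibroblasts is measured by pNCS turnover (0.5mM final, 14h, room temperature) following 48h compound incubation; higher fluorescence indicates activation.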

[2] = qHTS for compounds that reverse cellular toxicity of Amyloid beta (A-beta) peptide in yeast: LOPAC Validation Assay (AID 720559)
Procedure, shortened: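 Here, A-beta-toxic yeast grow with test compounds at 30 C for 48 hr before optical density at 600 nm is recorded; data are normalized against DMSO and the FeCl3-clioquinol control.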

[3] = qHTS for Activators of Parkin Expression: LOPAC Validation Assay (FLuc Reporter) (AID 720573)
Procedure, shortened: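 Readout is FLuc luminescence from neuronal reporter cells (Parkin promoter, FLuc plus NLuc) after 24 h compound exposure in dose response. Values normalized to neutral DMSO and positive-control compounds.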

[4] = qHTS for Activators of Parkin Expression: LOPAC Validation Assay (NLuc Reporter) (AID 720572)
Procedure, shortened: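 Compound effects on Parkin promoter activity were measured as NanoLuc luminescence after 24 h at 37 C. The neuronal reporter line also carried FLuc, which was read first. LOPAC compounds were tested at 7 concentrations, with normalization to DMSO (0%) and positive control (100%).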

Measured: Potency

Sequence of Arylsulfatase A (Homo sapiens) (P15289 whole entry, looked up): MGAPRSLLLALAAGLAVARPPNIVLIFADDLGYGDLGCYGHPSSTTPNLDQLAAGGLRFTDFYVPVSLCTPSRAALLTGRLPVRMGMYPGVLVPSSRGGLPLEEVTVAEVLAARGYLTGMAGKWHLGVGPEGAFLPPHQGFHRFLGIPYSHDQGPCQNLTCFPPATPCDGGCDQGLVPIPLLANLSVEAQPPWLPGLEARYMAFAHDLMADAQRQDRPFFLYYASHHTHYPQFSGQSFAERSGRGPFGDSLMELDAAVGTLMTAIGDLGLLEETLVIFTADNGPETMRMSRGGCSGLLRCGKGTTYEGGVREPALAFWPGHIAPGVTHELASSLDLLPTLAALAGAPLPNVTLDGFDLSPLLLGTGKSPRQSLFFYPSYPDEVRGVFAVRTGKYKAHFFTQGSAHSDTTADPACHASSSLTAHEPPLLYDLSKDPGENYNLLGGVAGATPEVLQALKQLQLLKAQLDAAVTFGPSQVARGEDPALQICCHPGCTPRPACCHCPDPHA

C[C@H](NC(=O)/C(C#N)=C/c1ccc(O)c(O)c1)c1ccccc1
inactive: [1] | [2] | [3]

O=C(O)C1=CCCNC1
inactive: [1] | [2] | [3]

CCCC[C@@]1(C2CCCC2)Cc2cc(OCC(=O)O)c(Cl)c(Cl)c2C1=O
inactive: [1] | [2] | [3]

Cc1cccc(C2CN(C)CCc3c2cc(O)c(O)c3Cl)c1 (centres undefined)
inactive: [1] | [2] | [3]

C=CC1(C)CC(=O)C2(O)C(C)(O1)C(OC(C)=O)C(O)C1C(C)(C)CCC(O)C12C (centres undefined)
inactive: [1] | [2] | [3]

O=C(O)C1=CCCN(CCON=C(c2ccccc2)c2ccccc2)C1
inactive: [1] | [2] | [4] | [3]

Nc1ncnc2c1ncn2C1CCCO1 (centres undefined)
inactive: [2] | [3]
active: [1] 2690 nM

NC1CCN(O)C1=O (centres undefined)
inactive: [1] | [2] | [4] | [3]

CN1CCN(c2nc3cc(C(F)(F)F)ccc3n3cccc23)CC1
inactive: [1] | [2] | [3]

Nc1ccc(CCNc2ncnc3c2ncn3C2OC(CO)C(O)C2O)cc1 (centres undefined)
inactive: [1] | [2] | [3]

CN(C)C(=O)/N=N/C(=O)N(C)C
inactive: [1] | [2] | [3]

CC(N)=NCCCC[C@@H](N)C(=O)O
inactive: [1] | [2] | [4] | [3]

CC#CCOC(=O)c1c(C)nc2sc3c(c2c1N)CCC(O)C3 (centres undefined)
inactive: [1] | [2] | [4] | [3]

CNCCNS(=O)(=O)c1cccc2cnccc12
inactive: [1] | [2] | [3]

Brc1c(Br)c(Br)c2[nH]cnc2c1Br
inactive: [1] | [2] | [3]
